# Epigenetic reg – Quantitative High-Throughput Screen for Regulators of Epigenetic Control; Potency, µM (series often up to 53.9 µM), for inactives: at the highest dose GFP activation, most hits filed as activators; 0.2% of 280,000 active; murine LDR cells, GFP reporter derepression, 30 h; AID 1865, 2009; also: % of control where 0% means no effect; nearly all actives have a fitted effect of over 60% in size
#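 Murine LDR cells bearing a silenced CMV-driven GFP reporter were exposed to compound for 30 h at 37 C. After PBS washes, GFP-positive cells (20-120 um objects) counted by laser-scanning microplate cytometry.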
# Vif-A3G inh – qHTS for Inhibitors of Vif-A3G Interactions: qHTS | DNA dC->dU-editing enzyme APOBEC-3G (Homo sapiens), Q9HC16 | HeLa A3G-eYFP + Vif (tagged APOBEC3G with the HIV-1 protein that degrades it), YFP fluorescence, overnight | Potency, µM (highest dose often 46.1 µM), for the others: at the highest dose activity, negative = active, usual class: inhibitors | 0.076% of 410,000 active; also: % is scaled to controls: 0 for no effect and ±100 for the full control effect; nearly all actives have a fitted effect of over 60% in size
# Target sequence (Q9HC16 whole entry, looked up): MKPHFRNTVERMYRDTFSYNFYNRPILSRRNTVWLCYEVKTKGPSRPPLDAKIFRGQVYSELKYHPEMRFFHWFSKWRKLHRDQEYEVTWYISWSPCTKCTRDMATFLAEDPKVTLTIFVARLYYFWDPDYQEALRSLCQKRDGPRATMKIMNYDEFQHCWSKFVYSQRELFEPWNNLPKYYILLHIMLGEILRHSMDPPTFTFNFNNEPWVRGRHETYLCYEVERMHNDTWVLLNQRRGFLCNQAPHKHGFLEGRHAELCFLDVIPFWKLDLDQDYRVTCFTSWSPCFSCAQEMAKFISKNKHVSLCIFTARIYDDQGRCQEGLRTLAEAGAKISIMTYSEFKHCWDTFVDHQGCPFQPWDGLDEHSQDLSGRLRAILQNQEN
#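 Read-out is eYFP fluorescence (Ex 488/Em 500-530) from Vif-expressing HeLa A3G-eYFP cells; more signal means A3G escaped Vif-mediated degradation. Cells plated overnight, compound pinned in, incubated overnight at 37 deg C.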
# Vif-A3F inh – qHTS for Inhibitors of Vif-A3F Interactions: qHTS. HeLa A3F-eYFP + Vif (tagged APOBEC3F with the HIV-1 protein that degrades it), YFP fluorescence increase. Potency, µM (top dose mostly 46.1 µM), inactives show top-dose activity, negative = active. 0.2% of 390,000 active; also: % of control where 0% means no effect; nearly all actives have a fitted effect of over 65% in size
#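 Fluorescence increase (Ex 488/Em 500-530) after overnight compound treatment at 37 deg C flags inhibition of Vif-driven A3F-eYFP loss in stable HeLa A3F-eYFP/Vif cells seeded overnight beforehand.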
# An asterisk follows results filed as active; ? = inconclusive; / = no result given; [ ] = another dose, or the depositor's remark. Compounds with a hit are over-represented: about 0.34% of the library has one in this group of screens. Calls follow the shape of the dose curve; as a rule, active = well fitted curve in the direction sought with a large enough effect; inconclusive = small, poorly fitted or top-dose-only effect, or another doubt; inactive = no such curve, though single readings can be large; an effect the other way counts as inactive or inconclusive. Potency is read from the fitted curve at half-maximal effect.
SMILES,Epigenetic reg,Vif-A3G inh,Vif-A3F inh
COc1ccc(C(=O)Nc2ccc(N3CCOCC3)cc2)cc1OC,1%,-2%,-1%
CN1C(=O)/C(=C/c2coc3ccc(O)cc3c2=O)SC1=S,1%,1%,-10%
CC1=Nc2ccccc2/C1=C\c1nc(-c2ccccc2)oc1O,0%,-12%,1%
CC(C)C(=O)NC(c1ccco1)c1ccc2cccnc2c1O (stereo not given),3.5µM*,-6%,6%
C=CCSc1nc2sc3c(c2c(=O)n1CC)CCC3,/,-4%,22µM*
NC(=O)c1ccc(NCC2CCCO2)c([N+](=O)[O-])c1 (stereo not given),/,-4%,-23%
Cn1c(=O)cc(OCCCC(=O)Nc2ccc(F)cc2)c2ccccc21,0%,0%,-12%
C(=NN=Cc1c[nH]c2ccccc12)c1c[nH]c2ccccc12,/,-3%,0%
O=C1c2c(O)cc(O)cc2O[C@H](c2ccc(O)c(O)c2)[C@H]1O,2%,1%,4%
COc1cc(C(=O)NCc2ccc3c(c2)CCN3C(=O)c2ccncc2)cc(OC)c1OC,-1%,3%,0%
COc1ccc(N=Cc2c(O)n(-c3cccc(C)n3)c(=O)c3ccccc23)c(OC)c1,13µM*,?,10µM*
Cc1csc(NC(=O)CSCC(=O)O)c1-c1nc2ccccc2s1,-2%,-28%,?
Cc1ccc(NC(=O)c2ccc(NCCCN3CCC(C)CC3)c([N+](=O)[O-])c2)cc1F,?,-26%,10µM*
CCOc1cc(/C=C2\C(=N)N3N=C(S(=O)(=O)CC)SC3=NC2=O)ccc1OC(=O)c1ccco1,/,0%,?
Cn1c2ccccc2c2ccc3c(c21)C(=O)C=CC3=O,/,-6%,11µM*
COc1ccc(-n2nc3c(N4CCCC(C(=O)NCc5ccccc5C)C4)nnc(C)c3c2C)cc1 (stereo not given),0%,?,-5%
O=C(Oc1ccc2ccccc2c1)c1ccco1,1%,-3%,1%
O=C(Cc1ccc(OCCc2ccccc2)cc1)NO,/,0%,/
Cc1nn(C(C)(C)C)c(OC(=O)c2c(F)cccc2F)c1Sc1ccccc1,1%,-2%,4%
O=C(Cn1cnc2ccccc21)Nc1ccc(SC(F)F)cc1,-1%,-6%,1%
Cc1ccc(N=C2NC(=O)/C(=C/c3cccn3C)S2)cc1,0%,5µM*,?
CCN(CC)CCCC(C)Nc1c2ccc(Cl)cc2nc2ccc(OC)cc12 (stereo not given),3.2µM*,/,/
CCS(=O)(=O)c1ccc(N=Nc2ccc(O)c3ncccc23)c(OC)c1,3.5µM*,2%,-12%
Cc1ccc(NC(=O)CCc2nnc3n(CC(C)C)c(=O)c4ccccc4n23)cc1C,1%,5%,5%
Cc1ccccc1NC(=O)/C=C/c1ccc([N+](=O)[O-])s1,3.5µM*,6.3µM*,10µM*
SMILES,Epigenetic reg,Vif-A3G inh,Vif-A3F inh
CCC(C)NC(=O)c1cn(CC)c2ccc(S(=O)(=O)N3CCc4ccccc4C3)cc2c1=O (stereo not given),6%,-2%,1%
CC(C)NC(=O)CCC(=O)N1Cc2ccccc2Oc2ncccc21,0%,-4%,4%
CCCCCCCCCCCCCCCC[n+]1ccc(CC(O)c2c(C)[nH]c3ccccc23)c2ccccc21 (stereo not given),/,6%,/
Cc1ccc(O)c(NC(=O)c2cc(-c3ccccc3O)no2)c1,2%,?,11µM*
CN(C)CCCNc1cc(N2CCN(C3CCCCC3)CC2)c2noc3c2c1C(=O)c1ccccc1-3,1%,?,4.5µM*
Cc1cc[n+](C2CCCCC2)c2ccccc12,/,-1%,/
COC(=O)c1cc2oc3ccccc3c2n1CC(=O)Nc1ccc(C)c(F)c1,4%,-2%,1%
CCC1CCCCN1CCCNC(=O)c1[nH]c2ccccc2c1Sc1ccc(Cl)cc1 (stereo not given),6%,?,3%
CCOC(=O)/C=C(\C)Sc1cc(=O)oc2ccccc12,-1%,-17%,-4%
CCc1ccccc1NC(=O)Nc1cc(C(=O)NCc2ccc(OC)cc2)ccc1N1CCCC1,9%,-3%,0%
Cc1ccc2c(CC(=O)N(Cc3ccc(Cl)cc3)Cc3ccco3)coc2c1,4%,/,/
CCOC(=O)Cc1csc(NC(=O)c2sc3nc4c(C)cc(C)cc4cc3c2N)n1,?,?,25µM*
COc1ccccc1NC(=O)CSc1oc(-c2cccs2)nc1S(=O)(=O)c1ccccc1,3%,1%,-5%
O=c1c(O)c(-c2cccs2)oc2ccccc12,-11%,?,2.8µM*
COc1ccccc1OC(C)C(=O)Nc1ccc(-c2nc3ccccc3s2)cc1 (stereo not given),35µM*,2%,?
CC(=O)Nc1ccc(/C=C/c2nc3ccccc3s2)cc1,/,0%,/
CCOC(=O)c1ccc(NC(=O)CSc2nc(-c3ccc(F)cc3)cc(C(F)(F)F)c2C#N)cc1,7.1µM*,-8%,?
C[C@@H]1O[C@@H](O[C@@H]2C(=O)c3c(O)cc(O)cc3O[C@H]2c2ccc(O)c(O)c2)[C@H](O)[C@H](O)[C@H]1O,/,11µM*,0%
Cc1ccc(S(=O)(=O)Nc2nc3ccccc3nc2N2CCOCC2)cc1,/,0%,-12%
